# Source: PubChem BioAssay (NCATS)
# Inconclusive results are not listed. Calls of active or inactive are those of the source. Calls follow the shape of the dose curve; as a rule, active = well fitted inhibition curve with a large enough effect; inconclusive = small, poorly fitted or top-dose-only effect; inactive = no such curve, though single readings can be large or run the other way.
# Assay: qHTS assay for measurement of the activity of small molecule inhibitors on Zika virus induced Caspase-3 activity in human iPSC derived neural progenitor cells (hNPCs) (AID 1224857); also: nearly all actives have a fitted effect of over 65% in size; as to activity change, negative = inhibition: % of control where 0% means no effect
# Details: hNPCs ZIKV-induced caspase-3/7, Caspase-Glo luminescence, 6 h; series mostly up to 45.7 µM; activity change, negative = inhibition: at the top concentration
# Outline: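 hNPCs seeded 350 cells/well, cultured 16–20 h; compounds added 1 h before ZIKV (2 FFU/cell), 37 C 6 h. Caspase-Glo 3/7 luminescence after 30 min RT; % inhibition from induction scaled to uninfected (0%) and infected (100%) wells.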
# Potency is read from the fitted curve at half-maximal effect.
SMILES,"activity change, negative = inhibition",Potency
CCC(CO)Nc1nc(NCc2ccccc2)c2ncn(C(C)C)c2n1 (stereo unspecified),37.4% (inactive),–
Cc1ccc(O)c(N=Nc2ccccc2)n1,–,0.891 µM (active)
CNc1ncnc2c1ncn2[C@@H]1O[C@H](CO)C(O)[C@H]1O (stereo partly specified),-6.29% (inactive),–
Nc1ccn([C@@H]2O[C@H](CO)[C@@H](O)[C@@H]2O)c(=O)n1,31.8% (inactive),–
NS(=O)(=O)c1ccc(-n2nc(C(F)(F)F)cc2-c2ccc(Cl)cc2)cc1,25.4% (inactive),–
Nc1nc2c(ncn2[C@@H]2O[C@H](CO)[C@@H](O)[C@@H]2O)c(=O)[nH]1,-17% (inactive),–
Nc1nc(SCc2ccc([N+](=O)[O-])cc2)c2ncn([C@@H]3O[C@H](CO)C(O)[C@H]3O)c2n1 (stereo partly specified),34.2% (inactive),–
O=C1CN(/N=C/c2ccc(-c3ccc([N+](=O)[O-])cc3)o2)C(=O)N1,-12.2% (inactive),–
O=C(Nc1ccncc1)c1cc([N+](=O)[O-])ccc1Cl,8.36% (inactive),–
CCCCC#Cc1nc(NC)c2ncn([C@@H]3O[C@H](CO)[C@@H](O)C3O)c2n1 (stereo partly specified),5.81% (inactive),–
COCCOc1cc2nc[nH]c(=O)c2cc1OCCOC,17.9% (inactive),–
CC(C)(NS(=O)(=O)c1ccc(Oc2ccc(F)cc2)cc1)C(=O)NO,-1.84% (inactive),–
Cc1ccc2c(n1)Oc1ccc(C(C)C(=O)OCC(=O)N(C)C)cc1C2 (stereo unspecified),–,14.1 µM (active)
O=c1cc(-c2ccccc2)oc2ccccc12,–,35.5 µM (active)
Nc1ncnc2c1ncn2[C@@H]1O[C@H](CO)C(O)[C@H]1O (stereo partly specified),4.82% (inactive),–
OCC1O[C@H]([S-])C(O)[C@@H](O)[C@@H]1O.[Au+] (stereo partly specified),4.18% (inactive),–
O=C(Nc1ccc2[nH]ncc2c1)C1CCC1,-10.8% (inactive),–
COC(=O)C1=C(C)NC(C)=C(C(=O)OC)C1c1cccc(NC(=O)NCCCN2CCC(c3cccc(OC)c3)CC2)c1,-6.34% (inactive),–

SMILES,"activity change, negative = inhibition",Potency
O=C1NC(O)=NC1(c1ccccc1)c1ccccc1,-36.4% (inactive),–
Cn1c(=O)c(-c2c(Cl)cccc2Cl)cc2cnc(Nc3ccc(N4CCOCC4)cc3)nc21,-0.197% (inactive),–
Fc1ccc2[nH]c(CN3CCN(c4ccccn4)CC3)cc2c1,-12.5% (inactive),–
CC(C)(C)NCC(O)COc1nsnc1N1CCOCC1 (stereo unspecified),-16.7% (inactive),–
Cc1cn([C@H]2CC(N=[N+]=[N-])[C@@H](CO)O2)c(=O)[nH]c1=O (stereo partly specified),-4.27% (inactive),–
Brc1cc2c(cc1[C@H]1Nc3ccccc3[C@H]3C=CC[C@H]31)OCO2,24% (inactive),–
Nc1nc(Nc2ccccc2)nc2c1ncn2[C@@H]1O[C@H](CO)C(O)[C@H]1O (stereo partly specified),-17.3% (inactive),–
COCCOc1cc2ncnc(Cl)c2cc1OCCOC,-5% (inactive),–
COc1cc(OC)cc(-c2cc3cnc(N)nc3nc2NC(=O)NC(C)(C)C)c1,9.4% (inactive),–
C=C[C@H]1CN2CC[C@@H]1C[C@H]2[C@H](O)c1ccnc2ccc(OC)cc12,-3.99% (inactive),–
O=C(NOCC1CC1)c1cc(Br)c(F)c(F)c1Nc1ccc(I)cc1Cl,32.6% (inactive),–
Nc1nc(Cl)nc2c1ncn2[C@@H]1O[C@H](CO)C(O)[C@H]1O (stereo partly specified),22.2% (inactive),–
NC(=O)C1=CN(C2OC(COP(=O)(O)OP(=O)(O)OC[C@H]3O[C@@H](n4cnc5c(N)ncnc54)[C@H](OP(=O)(O)O)C3O)C(O)C2O)C=CC1 (stereo partly specified),-2.35% (inactive),–
C[C@H](Cc1ccccc1)Nc1ncnc2c1ncn2[C@@H]1O[C@H](CO)C(O)[C@H]1O (stereo partly specified),1.31% (inactive),–
O=C1NC(=O)/C(=C/c2ccc(-c3ccc(F)cc3O)o2)S1,–,10 µM (active)
CNC(=O)c1c(I)c(NC(=O)CCCCC(=O)Nc2c(I)c(C(=O)O)c(I)c(C(=O)NC)c2I)c(I)c(C(=O)O)c1I,-19.1% (inactive),–
CC(C)(C)c1nnc(NS(=O)(=O)c2ccc(N)cc2)s1,2.36% (inactive),–
Nc1ccn([C@H]2O[C@H](CO)[C@@H](O)C2(F)F)c(=O)n1,20.2% (inactive),–
